Reference: PubChem BioAssay AID463173 (ICCB-Longwood Screening Facility, Harvard Medical School, 2010)
The campaign covered roughly 52,000 compounds. About 1,700 (3.3%) were called active. This is one part of a sample in which actives are shown more often than they occur. Cut-off read from the data, not from the text of the source: active = survival mostly below about 52% (no sharp cut-off); inactive = mostly above about 56%.

tested on: Wild type; assay: S. aureus survival, RN4220 and DeltatarO strains – OD600, teichoic acid synthesis inhibitors, primary screen (AID 463173); conditions: S. aureus RN4220 wild type/DeltatarO growth, OD600, 18 h, hits give low values, screened at 18.75 µg/mL (by protocol)

Row | Structure (SMILES) | survival
1 | COC(=O)c1ccc(CSc2nc3c([nH]c4ccccc43)c(=O)n2-c2cccc(Cl)c2)o1 | 71% (inactive)
2 | COc1ccccc1CNC(=O)CSc1ncc2c(n1)-c1ccc(Cl)cc1N(Cc1ccccc1)S2(=O)=O | 0% (active)
3 | Cc1ccc(NS(=O)(=O)c2ccc3nc(-c4ccccc4)[nH]c3c2)c(Cl)c1 | 60% (inactive)
4 | Cc1cc(C)c(-c2n[nH]c3c2C(c2ccccc2F)N(CCO)C3=O)c(O)c1 (stereo not given) | 83% (inactive)
5 | CCN(C(=O)CSc1nc(-c2ccccc2)no1)c1ccccc1 | 85% (inactive)
6 | CC(C)Nc1nc(C#N)nc(NC(C)C)n1 | 130% (inactive)
7 | COc1ccc(-c2nnc(C3CCN(C(=O)c4ccccc4F)CC3)o2)cc1 | 85% (inactive)
8 | COc1ccccc1Cc1nc2ccccc2nc1SCC(=O)N1CCc2ccccc21 | 49% (inactive)
9 | Cc1cc(C)cc(-n2c(SCC(=O)N3CCCCC3)nc3c([nH]c4ccccc43)c2=O)c1 | 78% (inactive)
10 | Cc1ccc(NC(=O)C(=O)NCCc2sc(-c3ccc(Cl)cc3)nc2C)cc1C | 126% (inactive)
11 | O=C(/C=C/c1cn(CC(O)CN2CCCCCC2)c2ccccc12)c1ccccc1 (stereo not given) | 67% (inactive)
12 | CCn1c2ccccc2c2cc(NC(=O)COc3cc(C)ccc3C)ccc21 | 18% (inactive)
13 | CCOc1ccc(-c2c(C)nn3c(C)c(C(=O)Nc4ccccc4C(=O)OC)cnc23)cc1OCC | -6% (active)
14 | CCCCNC(=O)c1c(C)oc2ncn(CC(C)C)c(=O)c12 | 1% (active)
15 | Cc1ccc(Cn2c(C)c3cnn(CC(=O)N4CCN(c5cc(C)ccc5C)CC4)c(=O)c3c2C)cc1 | 65% (inactive)
16 | C#CCn1c(/C=C/c2ccc(Cl)cc2)nc2ccccc21 | 23% (active)
17 | COc1nc(-c2ccc(C)cc2)ccc1-c1noc(-c2ccccc2Br)n1 | 2% (active)
18 | CCS(=O)(=O)Nc1ccc(-c2cn3ccsc3n2)cc1 | -1% (active)
19 | NC(=O)/C=C/C(=O)Nc1ccc2c(c1)OCO2 | 89% (inactive)
20 | COc1ccccc1OCCn1c(COc2cc(C)ccc2C)nc2ccccc21 | 87% (inactive)

Row | Structure (SMILES) | survival
21 | COc1cccc(CNC(=O)c2ccc3oc(=O)n(Cc4ccccc4)c3c2)c1 | -3% (active)
22 | CC1CCN(C(=O)Cn2cc(SCC(=O)NCc3ccc(F)cc3)c3ccccc32)CC1 | 89% (inactive)
23 | O=C1OC(c2ccccc2)=C/C1=C/N1CCOCC1 | 116% (inactive)
24 | O=C(CSc1nc2ccccc2n1Cc1ccccc1F)NCc1ccccc1 | 99% (inactive)
25 | COC(=O)c1ccc([C@H]2Nc3ccc(S(=O)(=O)Nc4cccc(C)c4)cc3[C@H]3C=CC[C@H]32)cc1 | 68% (inactive)
26 | COc1ccc(NC(=O)CSc2nc(-c3ccc(OC)cc3)cc(=O)[nH]2)cc1 | 148% (inactive)
27 | Cc1cc(-n2c(C)nc3ccccc3c2=O)ccc1NC(=O)c1ccc([N+](=O)[O-])cc1 | 82% (inactive)
28 | COc1ccc(C(CC(=O)Nc2cccc(C)c2C)N2Cc3ccccc3C2=O)cc1 (stereo not given) | 68% (inactive)
29 | CC(C)c1ccc(OC(=O)c2cc(-c3ccc4c(c3)OCCO4)on2)cc1 | 46% (inactive)
30 | Cc1ccc(C(C)C)c(OCC(=O)Nc2ccc3c(c2)nc(CCNC(=O)c2ccco2)n3C)c1 | 88% (inactive)
31 | CCOCCCn1c(SCC(=O)Nc2ccc(C)cc2)nc2ccccc2c1=O | 83% (inactive)
32 | CCn1cc(C(=O)NCCCOC(C)C)c(=O)c2cc(S(=O)(=O)N3CCOCC3)ccc21 | 131% (inactive)
33 | Cc1ccn2c(Nc3ccccc3C)c(-c3ccccc3)nc2c1 | -3% (active)
34 | Cc1ccccc1Cn1c(C)c(CNCCCc2ccccc2)c(C(=O)O)c1C | 98% (inactive)
35 | CCOC(=O)Cn1nc(N2CCN(c3ccc(F)cc3)CC2)ccc1=O | 73% (inactive)
36 | COc1ccc(N2CCN(CC(O)COc3ccccc3C(C)(C)C)CC2)cc1 (stereo not given) | -3% (active)
37 | CCC1CCCCN1C(=O)Cn1c(=O)cc(C(F)(F)F)c2c(C)nn(C)c21 (stereo not given) | 68% (inactive)
38 | CC(C)c1ccc(C2N=C(N)Nc3nc4ccccc4n32)cc1 (stereo not given) | 93% (inactive)
39 | O=C(Nc1ccc(NC(=O)c2cccs2)cc1)c1cccs1 | 113% (inactive)
40 | COc1ccc(OC)c(-c2cc(C(=O)NCc3ccc(Cl)cc3)no2)c1 | 85% (inactive)

Row | Structure (SMILES) | survival
41 | CCOc1ccc(-c2cnc(NCc3cccc(Cl)c3)n2C)cc1 | 52% (inactive)
42 | Cn1c(COc2ccccc2Br)nc2ccccc21 | 106% (inactive)
43 | CCOC(=O)c1c(Nc2ccc(C)c(C)c2)nnc(-c2ccccc2)c1-c1ccccc1 | 0% (active)
44 | CCN(CCCNC(=O)c1cc2c(Cl)nc3ccccc3c2s1)Cc1ccccc1 | 96% (inactive)
45 | COc1cc(NC(=O)CC(C)S(=O)(=O)c2cc3c4c(c2)CCN4C(=O)CC3)cc(OC)c1 (stereo not given) | 76% (inactive)
46 | CCc1ccc(CNC(=O)c2ccc3c(c2)nc2n3CCC(C)C2)cc1 (stereo not given) | 127% (inactive)
47 | Cc1cc(C)cc(OC(=O)c2cc(-c3ccc(Cl)cc3)on2)c1 | 87% (inactive)
48 | Cc1ccc(CNC(=O)CCCCCn2c(=O)c3sccc3n(CC(=O)N(C)c3ccccc3)c2=O)cc1 | 83% (inactive)
49 | O=C(Nc1cc(C(F)(F)F)ccc1Cl)c1cnn(-c2ccccc2)c1-n1cccc1 | -3% (active)
50 | Cc1cccc(-c2noc(CSc3nc(-c4ccc(F)cc4)cc(=O)[nH]3)n2)c1 | 82% (inactive)
51 | COc1cccc(-c2nc(CS(=O)(=O)CC(=O)NCc3cccc(Cl)c3)c(C)o2)c1 | 82% (inactive)
52 | Cc1ccc(CN2CCC(CNC(=O)Nc3ccccc3F)CC2)cc1 | 118% (inactive)
53 | CCCNC(=O)CN1CCN(c2ccc(NC(=O)c3ccc(OC)cc3)cc2C(=O)O)CC1 | 87% (inactive)
54 | Cc1cccc2c1-c1sc(C(=O)N(C)c3cccc(C(F)(F)F)c3)cc1CO2 | 24% (inactive)
55 | CC(C)N(Cc1nc(-c2ccc(Cl)cc2)no1)C(=O)c1ccc(C(C)(C)C)cc1 | 0% (active)
56 | CCCCCNC(=O)C(=O)NCC(c1ccc2c(c1)OCO2)N1CCOCC1 (stereo not given) | 68% (inactive)
57 | COc1ccc(CCNC(=O)c2cc(=O)[nH]c3ccc(S(=O)(=O)N4CCCCC4C)cc23)cc1OC (stereo not given) | 127% (inactive)
58 | Cc1ccc(CCNC(=O)Cn2c(-c3cccs3)cc3ccccc32)cc1 | 119% (inactive)
59 | CCN(Cc1ccccc1)S(=O)(=O)c1ccc(F)c(C(=O)Nc2ccc(C(C)C)cc2)c1 | 95% (inactive)
60 | Cc1ccc(SCc2nc(-c3ccc(C(=O)Nc4cc(C)ccc4C)cc3)oc2C)cc1 | 129% (inactive)
